Screens as filed in PubChem BioAssay.
VP16 counter: VP16 counterscreen qHTS for inhibitors of ROR gamma transcriptional activity; Potency, µM (top dose mostly 53.6 µM), most hits filed as inhibitors; 310,000 compounds, 3.5% hits; Drosophila S2 Gal4-VP16 UAS-luciferase, luminescence, 20 h;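 also: Gal4-VP16 expression switched on by copper sulfate through the metallothionein promoter; nearly all actives have a fitted effect of over 50% in size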
DT40 TDP1 CPT: qHTS for Inhibitors of human tyrosyl-DNA phosphodiesterase 1 (TDP1): qHTS in cells in presence of CPT; chicken DT40 Tdp1-/-;hTDP1 cells + 20 nM CPT, ATP luminescence, 48 h; Potency, µM (top dose mostly 46.2 µM), usual class: inhibitors; 420,000 compounds, 12% hits; also: nearly all actives have a fitted effect of over 55% in size
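Cell growth measured by CellTiter-Glo luminescence after a minimum 48 h, 37 C compound exposure with 20 nM CPT in Tdp1-knockout DT40 cells stably expressing hTDP1, seeded 400/well; qHTS titration format.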
ELG1 repair inh: qHTS screen for small molecules that inhibit ELG1-dependent DNA repair in human embryonic kidney (HEK293T) cells expressing luciferase-tagged ELG1 | HEK293T ELG1-luciferase reporter, luminescence, 16 h; DNA damage induced by 5-fluorouridine | Potency, µM (top dose mostly 46.1 µM), actives largely listed as inhibitors | 330,000 compounds, 2.3% hits | AID 504467, 2011; also: nearly all actives have a fitted effect of over 55% in size
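Cells (2,000 per well) received 5-fluorouridine plus test compound or DMSO and were incubated 16 hr at 37 °C, 5% CO2. Luciferase activity was read by luminescence 30 min after ONE-Glo addition; signal suppression marked inhibition of damage-induced ELG1 function.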
12-LOX inh: Primary qHTS assay for inhibitors of human arachidonate 12S-lipoxygenase (ALOX12): Round 2; AID 1671190, 2021; Potency, µM (doses to about 108 µM), usual class: inhibitors; Polyunsaturated fatty acid lipoxygenase ALOX12 (Homo sapiens), P18054; purified 12hLO, xylenol orange hydroperoxide absorbance; 580,000 compounds, 1.1% hits
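Hydroperoxide product was detected by ferrous iron/xylenol orange as the 573 to 405 nm absorbance ratio. Arachidonic acid at 40 uM (final) was turned over for 30 min at room temperature by 150 nM human 12hLO, pH 7.0 Hepes buffer, after 15 min compound preincubation.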
RORg inh: qHTS for inhibitors of ROR gamma transcriptional activity. Nuclear receptor ROR-gamma (Mus musculus), P51450. Drosophila S2 Gal4-RORgamma UAS-luciferase reporter, 20 h. Potency, µM (highest dose often 53.6 µM), hits mostly inhibitors. 310,000 compounds, 5.4% hits; also: nearly all actives have a fitted effect of over 60% in size
Target sequence (P51450 whole entry, looked up, the tested form may be a part): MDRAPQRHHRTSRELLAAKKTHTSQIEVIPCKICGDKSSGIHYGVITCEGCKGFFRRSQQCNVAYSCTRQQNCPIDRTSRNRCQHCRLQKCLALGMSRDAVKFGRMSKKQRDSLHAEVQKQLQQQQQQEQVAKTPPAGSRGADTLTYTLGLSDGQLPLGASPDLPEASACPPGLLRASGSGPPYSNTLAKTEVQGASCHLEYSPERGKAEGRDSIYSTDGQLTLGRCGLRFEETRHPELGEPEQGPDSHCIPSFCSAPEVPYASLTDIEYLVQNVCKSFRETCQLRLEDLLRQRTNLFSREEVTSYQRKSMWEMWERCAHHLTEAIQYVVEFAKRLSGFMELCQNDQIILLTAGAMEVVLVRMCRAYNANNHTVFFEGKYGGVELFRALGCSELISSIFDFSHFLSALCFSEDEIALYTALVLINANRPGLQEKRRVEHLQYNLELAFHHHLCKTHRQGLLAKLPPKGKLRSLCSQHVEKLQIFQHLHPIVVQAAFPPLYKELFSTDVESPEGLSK
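In this cell-based reporter format, copper sulfate (700 uM final) drives Gal4–ROR gamma fusion expression from a metallothionein promoter in Drosophila Schneider cells; compounds preincubated 1 hr, reporter read after 20 hr at ambient temperature.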
TDP1 cell noCPT: qHTS for Inhibitors of human tyrosyl-DNA phosphodiesterase 1 (TDP1): qHTS in cells in absence of CPT; DT40 Tdp1-/- hTDP1 cells, no CPT, ATP luminescence, 48 h; Potency, µM (doses to about 46.2 µM), actives largely listed as inhibitors; 420,000 compounds, 15% hits; also: nearly all actives have a fitted effect of over 55% in size
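Compound effects on proliferation are scored in DT40 Tdp1-/-;hTDP1 cells in the absence of CPT. ATP levels (CellTiter-Glo luminescence) are recorded after a ≥48 hr, 37 °C incubation.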
Large screens that a line does not name were inactive. An excerpt weighted towards active compounds, which were near 15% of everything screened. Calls follow the shape of the dose curve; as a rule, active = well fitted curve in the direction sought with a large enough effect; inconclusive = small, poorly fitted or top-dose-only effect, or another doubt; inactive = no such curve, though single readings can be large; an effect the other way counts as inactive or inconclusive.

Cc1cc(NC(=S)Nc2ccc(C)c(Cl)c2)n[nH]1	VP16 counter 1µM, DT40 TDP1 CPT inconclusive, ELG1 repair inh inconclusive, 12-LOX inh 14.1µM, RORg inh 0.355µM, TDP1 cell noCPT inconclusive
Cc1cc(CNC(=O)Cn2c(=O)c3c(ncn3C)n(C)c2=O)ccc1F	none (no result: VP16 counter, DT40 TDP1 CPT, ELG1 repair inh, RORg inh, TDP1 cell noCPT)
Cc1ncsc1C(=O)NCCc1cccs1	none (no result: VP16 counter, DT40 TDP1 CPT, ELG1 repair inh, RORg inh, TDP1 cell noCPT)
NC(=O)N=Nc1c2[nH]c3ccccc3nc-2c2ccccc12	DT40 TDP1 CPT 16µM, ELG1 repair inh inconclusive, RORg inh inconclusive, TDP1 cell noCPT 8.2µM
COC(=O)c1ccc2c(c1)N(C)S(=O)(=O)c1cnc(SCC(=O)C(C)(C)C)nc1-2	ELG1 repair inh 16.4µM
CCC(O)(c1ccccc1)C(CN1CCOCC1)c1ccccc1 (configuration not stated)	DT40 TDP1 CPT inconclusive, 12-LOX inh inconclusive
COc1cc(C2c3c(-c4cc(C)ccc4O)n[nH]c3C(=O)N2CCCO)ccc1OCCC(C)C (configuration not stated)	DT40 TDP1 CPT inconclusive, 12-LOX inh inconclusive, TDP1 cell noCPT 29.1µM (no result: VP16 counter, ELG1 repair inh, RORg inh)
N#Cc1ccccc1S(=O)(=O)N1CCN(Cc2cc3c(cc2Br)OCCO3)CC1	DT40 TDP1 CPT 16µM, 12-LOX inh inconclusive, TDP1 cell noCPT inconclusive (no result: VP16 counter, ELG1 repair inh, RORg inh)
O=C(NC1CCCCCCC1)c1ccc2ccccc2c1	none (no result: VP16 counter, DT40 TDP1 CPT, ELG1 repair inh, RORg inh, TDP1 cell noCPT)
O=C(CN1CC2CC(C1)[C@H]1CCCC(=O)N1C2)Nc1ccc(N2CCOCC2)cc1 (some centres not stated)	none (no result: VP16 counter, DT40 TDP1 CPT, ELG1 repair inh, RORg inh, TDP1 cell noCPT)
CC1=C[C@@H](CN2CCC(C(N)=O)CC2)[C@H](C(C)C)C[C@H]1Cc1nnc(-c2ccc(N(C)C)cc2)o1	none (no result: VP16 counter, DT40 TDP1 CPT, ELG1 repair inh, RORg inh, TDP1 cell noCPT)
COc1ccc2c(c1)c(C(O)CN1CCC(Cc3ccccc3)CC1)c(C)n2C (configuration not stated)	DT40 TDP1 CPT inconclusive, 12-LOX inh inconclusive, TDP1 cell noCPT inconclusive
CCc1ccc(CN(C)CC(=O)Nc2ccc(C(F)(F)F)cc2)cc1	none (no result: VP16 counter, DT40 TDP1 CPT, ELG1 repair inh, RORg inh, TDP1 cell noCPT)
CN(C)CCCN1c2ccc([N+](=O)[O-])cc2CCc2cc([N+](=O)[O-])ccc21	12-LOX inh 31.6µM (no result: VP16 counter, DT40 TDP1 CPT, ELG1 repair inh, RORg inh, TDP1 cell noCPT)
Cn1c(=O)c2c(-c3ccc(Cl)cc3)n(Cc3ccccc3)cc2n(C)c1=O	none (no result: VP16 counter, DT40 TDP1 CPT, ELG1 repair inh, RORg inh, TDP1 cell noCPT)
COc1c2c(cc3oc(=O)ccc13)OC(C)(C)C=C2	VP16 counter inconclusive, DT40 TDP1 CPT inconclusive, ELG1 repair inh inconclusive, 12-LOX inh inconclusive, TDP1 cell noCPT 26µM
CCN1CCN(c2ncc(C(=O)Nc3ccccc3C(=O)OC)c3ccccc23)CC1	DT40 TDP1 CPT 23µM, TDP1 cell noCPT 16µM
O=C(O)CSc1nnc(CSc2nc3ccccc3s2)n1-c1ccccc1	none
O=C(C[C@H]1C/C=C\CC[C@H](Cc2ccc(F)cc2)C(=O)OC[C@H]2CCCN2C1=O)N[C@H](CO)Cc1ccccc1	DT40 TDP1 CPT 23µM, ELG1 repair inh 23µM, TDP1 cell noCPT 21µM (no result: VP16 counter, RORg inh)
CC(C)OCCCN1C(=O)c2[nH]nc(-c3ccccc3O)c2C1c1cccc(OCc2ccccc2)c1 (configuration not stated)	DT40 TDP1 CPT 10.3µM, TDP1 cell noCPT inconclusive (no result: VP16 counter, ELG1 repair inh, RORg inh)
Cc1ccc2cc(C(c3nnnn3CC3CCCO3)N3CCc4ccccc4C3)c(=O)[nH]c2c1 (configuration not stated)	RORg inh inconclusive, TDP1 cell noCPT inconclusive
CN1CCN/C1=C(/C(Cl)=C(Cl)Cl)[N+](=O)[O-]	DT40 TDP1 CPT 11.6µM, TDP1 cell noCPT 23.1µM
Oc1ccccc1/C=N/NC(=S)NCCc1ccccc1	VP16 counter 22.4µM, DT40 TDP1 CPT inconclusive, RORg inh 7.08µM, TDP1 cell noCPT inconclusive
CCCN1CCC(=O)N([C@H](CO)Cc2ccccc2)CC1	ELG1 repair inh inconclusive
O=C(NCCc1ccccc1)C1CCCN1C(=O)Nc1ccc(Cl)cc1 (configuration not stated)	DT40 TDP1 CPT 16.4µM, 12-LOX inh inconclusive, TDP1 cell noCPT inconclusive
CCOC(=O)c1c(C)nc2sc3c(=O)n(-c4ccc(C(C)=O)cc4)cnc3c2c1-c1ccc(OC)cc1	TDP1 cell noCPT 16µM
